According to PubChem BioAssay AID1159580 (chemical genetic matrix, 2015):
Values joined by “and” are separate entries in the source; they are usually repeats but may differ in a detail not shown here. Equal values may be shown once. The whole screen tested about 5,500 compounds, of which about 2,000 (36%) were called active. Roughly 18% stayed inconclusive and do not appear here. Rule as the data show it: active = normalized growth mostly below about 0.91 (no sharp cut-off); inconclusive = no clear call, values can overlap the other calls; inactive = mostly above about 0.92. The list shows a part of the results.

Assay: chemical genetic growth profiling, strain panel (AID 1159580);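 also: tested at 20 µM; growth read once vehicle control cultures reached saturation at 30 °C; 1 = growth at the plate median or of vehicle wells; lower values mean less growth of the strain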
Conditions: S. cerevisiae deletion strains, growth OD

Measured: normalized growth

O=S(=O)(O)CCS
inactive: locus YAL013W, strain DEP1, active compounds read low 1.01 | locus YAL021C, strain ccr4, active compounds read low 0.983 | locus YAL026C, strain drs2, active compounds read low 1 | locus YAL030W, strain snc1, active compounds read low 0.993 | locus YBL061C, strain skt5, active compounds read low 0.966 | locus YBR009C, strain hhf1, active compounds read low 1.01 | locus YBR021W, strain FUR4, active compounds read low 1.01 | locus YBR023C, strain chs3, active compounds read low 0.989 | locus YBR171W, strain sec66, active compounds read low 0.976 | locus YBR229C, strain ROT2, active compounds read low 1.01 | locus YBR231C, strain swc5, active compounds read low 1.01 | locus YBR279W, strain paf1, active compounds read low 0.986 | locus YCL016C, strain dcc1, active compounds read low 0.976 | locus YCL029C, strain bik1, active compounds read low 0.993 | locus YCL069W, strain vba3, active compounds read low 0.979 | locus YCR088W, strain abp1, active compounds read low 0.985 | locus YDL005C, strain med2, active compounds read low 0.949 | locus YDL035C, strain GPR1, active compounds read low 1.02 | locus YDL040C, strain nat1, active compounds read low 0.999 | locus YDL074C, strain BRE1, active compounds read low 1.05 | locus YDL101C, strain DUN1, active compounds read low 1.02 | locus YDL134C, strain PPH21, active compounds read low 1.01 | locus YDL185W, strain tfp1, active compounds read low 0.985 | locus YDL192W, strain arf1, active compounds read low 0.99 | locus YDR001C, strain nth1, active compounds read low 0.99 | locus YDR069C, strain doa4, active compounds read low 0.992 | locus YDR101C, strain arx1, active compounds read low 1.02 | locus YDR137W, strain rgp1, active compounds read low 0.984 | locus YDR150W, strain NUM1, active compounds read low 1.01 | locus YDR159W, strain sac3, active compounds read low 0.977 | locus YDR162C, strain NBP2, active compounds read low 1.01 | locus YDR195W, strain ref2 0.988 | locus YDR297W, strain sur2, active compounds read low 0.989 | locus YDR318W, strain mcm21, active compounds read low 0.991 | locus YDR334W, strain swr1, active compounds read low 0.982 | locus YDR335W, strain msn5, active compounds read low 0.981 | locus YDR388W, active compounds read low 0.978 | locus YDR392W, strain spt3, active compounds read low 0.928 | locus YDR502C, strain sam2, active compounds read low 0.995 | locus YEL003W, strain gim4, active compounds read low 0.998 | locus YEL037C, strain rad23, active compounds read low 0.985 | locus YEL061C, strain CIN8 (second series), active compounds read low 1.01 | locus YEL061C, strain CIN8, active compounds read low 1.01 | locus YER015W, strain faa2, active compounds read low 0.998 | locus YER016W, strain bim1, active compounds read low 0.945 | locus YER110C, active compounds read low 0.987 | locus YER111C, strain swi4, active compounds read low 0.981 | locus YER155C, strain BEM2 (second series), active compounds read low 1 | locus YER155C, strain BEM2, active compounds read low 1.01 | locus YER167W, strain BCK2, active compounds read low 0.996 | locus YFR010W, strain ubp6, active compounds read low 1.01 | locus YGL078C, strain dbp3, active compounds read low 0.976 | locus YGL086W, strain mad1, active compounds read low 0.997 | locus YGL167C, strain pmr1, active compounds read low 0.985 | locus YGL173C, strain kem1, active compounds read low 0.998 | locus YGL227W, strain vid30, active compounds read low 0.979 | locus YGL240W, strain doc1, active compounds read low 1.01 | locus YGL248W, strain PDE1, active compounds read low 1.03 | locus YGL253W, strain hxk2, active compounds read low 0.986 | locus YGR135W, strain pre9, active compounds read low 0.997 | locus YGR252W, strain gcn5, active compounds read low 0.936 | locus YHR013C, strain ard1, active compounds read low 0.927 | locus YHR027C, strain rpn1, active compounds read low 1.01 | locus YHR030C, strain SLT2, active compounds read low 1.01 and 0.989 | locus YHR079C, strain IRE1 (second series), active compounds read low 0.989 | locus YHR079C, strain IRE1, active compounds read low 0.991 | locus YHR094C, strain hxt1, active compounds read low 0.991 | locus YHR129C, strain ARP1, active compounds read low 1.01 | locus YHR142W, strain chs7, active compounds read low 0.968 | locus YHR200W, strain rpn10, active compounds read low 0.999 | locus YIL066C, strain RNR3, active compounds read low 1.02 | locus YIL073C, strain SPO22, active compounds read low 0.965 | locus YIL125W, strain kgd1, active compounds read low 0.981 | locus YIR030C, strain dcg1, active compounds read low 0.999 | locus YJL092W, strain hpr5, active compounds read low 0.997 | locus YJL095W, strain BCK1 (second series), active compounds read low 0.971 | locus YJL095W, strain BCK1, active compounds read low 1.03 and 0.974 | locus YJL115W, strain asf1, active compounds read low 0.983 | locus YJL129C, strain trk1, active compounds read low 0.946 | locus YJL134W, strain LCB3, active compounds read low 1.01 | locus YJL154C, strain vps35, active compounds read low 0.97 | locus YJL164C, strain tpk1, active compounds read low 0.991 | locus YJL166W, strain qcr8, active compounds read low 1 | locus YJL168C, strain set2, active compounds read low 0.992 | locus YJL187C, strain SWE1 (second series), active compounds read low 1.03 | locus YJL187C, strain SWE1, active compounds read low 0.986 | locus YJR043C, strain POL32, active compounds read low 1.01 | locus YJR066W, strain TOR1, active compounds read low 0.961
